# Assay results reported in the supplement of paper PMC3334620.
# The full ranking holds about 33,000 sequences; the median of “E-score (-0.5 to 0.5)” is about -0.035, and the highest 2% start at about 0.35. The entries come from a sample that favours the highest values as a whole.
# Target: T1, Pdr3 (UniProt P33200)
# T1 sequence: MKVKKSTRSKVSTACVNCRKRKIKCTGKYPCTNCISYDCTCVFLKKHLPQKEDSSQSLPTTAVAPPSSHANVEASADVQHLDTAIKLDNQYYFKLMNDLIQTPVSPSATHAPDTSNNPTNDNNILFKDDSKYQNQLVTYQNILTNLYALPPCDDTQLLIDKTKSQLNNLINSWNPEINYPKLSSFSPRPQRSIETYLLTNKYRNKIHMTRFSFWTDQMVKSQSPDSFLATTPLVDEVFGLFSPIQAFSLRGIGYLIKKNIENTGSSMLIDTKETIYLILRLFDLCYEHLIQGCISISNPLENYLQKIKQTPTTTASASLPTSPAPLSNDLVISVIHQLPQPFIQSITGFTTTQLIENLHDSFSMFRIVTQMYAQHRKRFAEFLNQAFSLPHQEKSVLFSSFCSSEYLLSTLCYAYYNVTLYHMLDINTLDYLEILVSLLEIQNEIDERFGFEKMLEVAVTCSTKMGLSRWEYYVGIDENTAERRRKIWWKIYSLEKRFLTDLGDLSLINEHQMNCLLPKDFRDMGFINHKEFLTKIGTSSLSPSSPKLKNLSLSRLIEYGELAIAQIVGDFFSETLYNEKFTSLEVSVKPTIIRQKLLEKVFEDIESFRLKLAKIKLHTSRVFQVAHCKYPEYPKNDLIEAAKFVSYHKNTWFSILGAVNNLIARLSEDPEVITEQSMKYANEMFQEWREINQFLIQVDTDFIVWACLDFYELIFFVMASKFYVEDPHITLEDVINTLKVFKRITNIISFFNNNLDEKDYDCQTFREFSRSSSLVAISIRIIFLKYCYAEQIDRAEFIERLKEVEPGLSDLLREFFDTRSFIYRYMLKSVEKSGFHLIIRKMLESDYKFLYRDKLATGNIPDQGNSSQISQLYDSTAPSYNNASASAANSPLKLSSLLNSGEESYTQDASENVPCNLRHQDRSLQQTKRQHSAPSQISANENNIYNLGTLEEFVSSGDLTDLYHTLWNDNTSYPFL
# Assay: PBM E-score (8-mer binding enrichment) (E-score (-0.5 to 0.5)); higher = stronger / more preferred TF binding
# Details: protein concentration: 200 nM; construct: GST-full length
# Experimental: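 Universal 'all 10-mer' protein binding microarrays (Agilent AMADID 015681) probed with GST-tagged S. cerevisiae TFs (full-length or DBD) made by in vitro transcription/translation (PURExpress), about 100-200 nM. Bound TF was detected with fluorescent anti-GST. Each ungapped 8-mer (which stands for itself and its reverse complement) is scored by the PBM enrichment score (E-score), a modified Wilcoxon-Mann-Whitney statistic from -0.5 to +0.5, computed with the Universal PBM Analysis Suite. Scale: above 0.35 generally sequence-specific binding.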
row,Sequence,PBM E-score
1,TGCGGGAA,0.313
2,CTCAAACC,-0.0558
3,ATTCCGCG,0.479
4,ATCCGCAA,0.222
5,AGATCGGC,0.134
6,CCCGCCCG,0.372
7,GTGCCCAA,-0.0202
8,CACCGGAA,0.46
9,ACTCCGGC,0.315
10,AGAGCGAC,-0.135
11,AATACGGA,0.351
12,CCGAACAG,0.0662
13,GCCCGGAA,0.459
14,CACGGACG,0.324
15,TCGGAACA,0.483
16,AATGAAAC,0.059
17,CTTAGGGA,-0.353
18,AGTCCGGG,0.301
19,AGTCCGAG,0.281
20,AGATTGTC,0.0868
21,CCTAGTCG,-0.23
22,CCACGGAG,0.429
23,CTTCGACC,0.054
24,ACTAGTAC,-0.105
25,ATCCAATG,-0.208

row,Sequence,PBM E-score
1,CGCTAAAA,0.00276
2,AGGAACGA,-0.1
3,CAGTTCCG,0.473
4,GAGCGGGC,0.113
5,AGGATCTA,-0.352
6,TGGCGGAA,0.359
7,CCGGATAG,0.347
8,ACGGAGTC,0.193
9,GTCCCAAA,-0.154
10,GAATGGGC,0.186
11,CGGAATTC,0.434
12,CCTGGAAG,-0.203
13,ACCTCCTA,-0.192
14,GAGCGGTA,0.0552
15,CGGAAAGC,0.415
16,GGGAAGAC,-0.0964
17,GACCGGGC,0.0834
18,GCTTGGCC,-0.00234
19,CCTCGGAC,0.282
20,GTTCGGCA,0.054
21,CAATCCGC,0.265
22,CCGGAAGG,0.421
23,AGTGCGGG,0.185
24,ATCCCGGC,0.419
25,CCAGGTTA,-0.0429

row,Sequence,PBM E-score
1,GGGGATGA,0.0246
2,AAGATGAC,-0.202
3,TGACGGAA,0.445
4,CGTTCCAA,-0.0612
5,ACGGCCTA,0.131
6,GCAAGATA,-0.00203
7,CCGGCAGG,0.231
8,ACTGGGAC,-0.0292
9,CGGAAGGC,0.369
10,AGGAACAC,0.168
11,ATTCGGAC,0.275
12,TACACGTA,-0.168
13,GCACCGGC,0.146
14,GCGGATAA,0.342
15,ATTATCCC,0.185
16,AACCTCCG,0.219
17,CAGGAAAA,0.0238
18,AGCAGCAC,-0.129
19,AGACGGAT,0.249
20,CCCGGCCC,0.247
21,AGTCGGCC,0.13
22,AGGATCAC,-0.231
23,CTCGGAAG,0.39
24,CCTCGGAA,0.442
25,TAGGAACA,-0.0452

row,Sequence,PBM E-score
1,GCGGGACC,0.323
2,CGGACTCA,0.31
3,GCGGGCCA,0.0261
4,GGGCCCAA,0.0863
5,CGTGTTCA,-0.0434
6,AATATTAA,0.244
7,AAATTCCG,0.418
8,CCGGGTCA,0.349
9,CTCGCAAA,-0.131
10,AATCCAGA,0.127
11,AAATCTAT,-0.00749
12,AAGTTCAG,-0.098
13,GTATCTAA,0.0522
14,CCACGGCG,0.182
15,AGCGGAAC,0.457
16,TCAGGAAA,-0.128
17,ATCGGACA,0.221
18,AGCAATGA,-0.0334
19,CTCTTCTC,-0.18
20,AACCCGCC,0.165
21,CGGCAGCC,0.358
22,AGGGCGGA,0.285
23,GCTGGCAA,0.0154
24,ATCGGAAG,0.359
25,CCACCCGA,0.216

row,Sequence,PBM E-score
1,CGAGCGGC,0.228
2,CGGAATTA,0.43
3,CGTGTTCC,0.383
4,GTCGGAAC,0.458
5,CGGGGTAA,0.267
6,ACCGATGG,-0.0565
7,TGAGTCCA,-0.18
8,ACCGGCGA,0.281
9,AGGGAACA,-0.0421
10,TACGGATA,0.224
11,CCGGAGCG,0.37
12,GTGCAGTA,-0.0405
13,TCCACGAA,-0.0449
14,CTTCTGGA,-0.0291
15,CCTTTAGA,-0.22
16,AACCTTTG,-0.165
17,GCGGGTCC,0.243
18,CTTTCCTC,-0.162
19,GCCAGTAC,-0.0709
20,CGACCGAA,0.0221
21,ACCCAGTC,-0.0225
22,AAGGAAAC,0.0238
23,GAGGTCAC,-0.0512
24,CGTCGGAA,0.411
25,CAGGTGGC,-0.197

row,Sequence,PBM E-score
1,GCGGAGAC,0.336
2,GTGGATAA,0.0146
3,AATTCCTC,0.0037
4,TATGTCAA,0.0343
5,CTAGCATC,-0.172
6,GCACGGCA,0.103
7,CTTCCAAA,-0.155
8,CGCCGGAA,0.45
9,CGGGAACC,0.312
10,AAACGGTA,0.172
11,GTGACGGA,0.31
12,CGGGGTTA,0.304
13,CTGGGATA,0.0272
14,AACAGCTT,0.048
15,AAATAGGT,-0.15
16,CTCCGGCA,0.34
17,ACCTTCCC,0.0674
18,CACCCGGC,0.234
19,GCCGCCGA,0.292
20,CTATCAGC,-0.156
21,GTCGGCGA,-0.0361
22,GCGACGCA,-0.126
23,GCGTGTCC,0.201
24,GTCAAGGA,-0.0724
25,CTACCGAA,-0.0817

row,Sequence,PBM E-score
1,AGCACAAA,0.12
2,CGCCTGCC,-0.0358
3,AATCAACA,0.115
4,ACCCCGGC,0.153
5,CTGGATTC,0.105
6,TCCCGTAA,0.0877
7,CATGAGTA,-0.168
8,GGGAATAC,0.162
9,CCCGGCGG,0.382
10,AATCCGGT,0.294
11,CGGACGAA,0.372
12,GCCGGCGA,0.36
13,CGGAAGAC,0.393
14,ACGGAAGA,0.373
15,ATACAGCG,-0.116
16,GTCTTCAA,-0.189
17,CAGTGCTC,-0.213
18,GTAGCGTA,-0.0161
19,AGTTTGAT,0.0669
20,GAGGGTTA,-0.131
21,CGCGGATA,0.412
22,GCTGGTAC,0.029
